Reference: PubChem BioAssay AID504332 (National Center for Advancing Translational Sciences (NCATS), 2011)
The campaign covered roughly 350,000 compounds. About 31,000 (8.9%) were called active. Another 15% or so got no clear call; they are omitted. The full list was thinned out, with actives kept by preference. Values without a mark were called inactive. Calls come from the whole dose curve; as a rule, active = well fitted inhibition curve with a large enough effect; inconclusive = small, poorly fitted or top-dose-only effect; inactive = no such curve, though single readings can be large or run the other way.

Target: Histone-lysine N-methyltransferase EHMT2 (Homo sapiens) (UniProt Q96KQ7)
Sequence (Q96KQ7 913-1193 limits assumed): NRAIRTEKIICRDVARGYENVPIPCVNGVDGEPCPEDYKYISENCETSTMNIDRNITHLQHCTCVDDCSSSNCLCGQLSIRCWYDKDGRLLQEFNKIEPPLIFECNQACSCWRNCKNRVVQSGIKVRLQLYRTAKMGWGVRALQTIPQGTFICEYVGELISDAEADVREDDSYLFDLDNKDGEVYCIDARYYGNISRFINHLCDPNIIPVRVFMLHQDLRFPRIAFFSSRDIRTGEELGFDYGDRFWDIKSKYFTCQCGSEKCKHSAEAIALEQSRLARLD
Experiment: qHTS Assay for Inhibitors of Histone Lysine Methyltransferase G9a; note: nearly all actives have a fitted effect of over 75% in size
Conditions: G9a H3K9 monomethylation, AlphaScreen, 2 h; series mostly up to 59 µM; activity, negative = inhibition: at the top concentration
How it was run: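 Signal arises when biotinylated H3K9 peptide, once monomethylated, bridges streptavidin donor and antibody-captured acceptor beads. Enzyme at 20 nM was preincubated 15 min with test compounds; peptide 500 nM and SAM 20 uM then reacted for 2 h.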
% is set by controls: 0 for no effect and ±100 for the full control effect; potency is the fitted concentration of half-maximal effect.

Row | Compound | activity, negative = inhibition | Potency
1 | COC(=O)C(C)Sc1nc2c(c(=O)n(C)c(=O)n2C)n1Cc1cccc(C)c1 (stereo unspecified) | – | 20 µM (active)
2 | COc1ccc(CNC(=O)c2ccc3oc(C(C)C)nc3c2)cc1 | 12% [at 0.501 µM] | –
3 | CCc1ccc(NC(=O)CCS(=O)(=O)c2cc3c(cc2Cl)NC(=O)CO3)cc1 | -7.38% | –
4 | Cc1cc(C)c2c(-c3ccc(F)cc3)c(C#N)c(=O)n(C)c2n1 | -7.15% [at 102 µM] | –
5 | Cc1nn(-c2ccccc2)c(C)c1NC(=O)COC(=O)c1cc(Cl)ccc1O | -41% [at 102 µM] | –
6 | COc1ccc(-c2[nH]c3c(c2-c2c(-n4cccc4)n(C)c(=O)n(C)c2=O)c(=O)n(C)c(=O)n3C)cc1 | 2.53% | –
7 | O=C1NC(=O)C2C1C(c1ccc([N+](=O)[O-])cc1)=NN2Cc1ccccc1 (stereo unspecified) | – | 50.1 µM (active)
8 | CCOC(=O)c1c(NC(=O)C2CC=CCC2C(=O)O)sc(C)c1CC (stereo unspecified) | -8.47% [at 102 µM] | –
9 | CC(=N\NC(=O)c1cc(Br)ccc1O)/C(=N/O)C(=O)Nc1ccccc1 | 1.77% [at 102 µM] | –
10 | Cc1ccc(C)c(N2CCN(C(=O)Cn3ncn4cccc4c3=O)CC2)c1 | -1.09% [at 102 µM] | –
11 | COC(=O)c1cc(NC(=O)c2cnc(SC)nc2-c2ccccc2)cc(C(=O)OC)c1 | -6.31% | –
12 | COc1ccccc1OCCOc1ccc(/C=N/n2cnnc2)cc1 | -8.1% [at 12.7 µM] | –
13 | COc1ccc([C@@H]2[C@@H]3C(=O)N(C(C)(C)C)C(=O)[C@@H]3[C@]3(Cc4ccccc4)C(=O)N(c4cccc(Br)c4)C(=O)N23)cc1 | -84.6% [at 2.33 µM] | –
14 | O=C(NC(=S)Nc1cccc2c(O)cccc12)c1cccc(Br)c1 | – | 50.1 µM (active)
15 | Cc1ccc2nc(-c3ccncc3)cc(C(=O)Nc3ccncc3)c2c1 | -0.776% [at 102 µM] | –
16 | CC(Oc1ccc2ccccc2c1)C(=O)NNC(=S)NC(=O)c1ccco1 (stereo unspecified) | – | 20 µM (active)
17 | Cc1ccccc1OCC(=O)Nc1ccc(S(=O)(=O)N2CCOCC2)cc1 | 2.97% [at 102 µM] | –
18 | O=C1Nc2ccc([N+](=O)[O-])cc2C1=Nc1cccc(CO)c1 | 5.69% [at 102 µM] | –
19 | Cc1ccccc1-c1cc(C(=O)NCc2cccs2)n(CC2CC(c3cccnc3)=NO2)n1 (stereo unspecified) | -0.783% [at 0.501 µM] | –
20 | O=C(NCC12CC3CC(CC(C3)C1)C2)c1cc2nc(-c3ccccc3)cc(C(F)(F)F)n2n1 | -1.06% | –
21 | COC(=O)C1=C(C)N(C)C(=O)NC1c1ccc([N+](=O)[O-])o1 (stereo unspecified) | -2.67% [at 102 µM] | –
22 | COc1ccc(S(=O)(=O)N2CCOCC2)cc1NC(=O)CC1CC2CCC1C2 (stereo unspecified) | 1.4% [at 2.33 µM] | –
23 | O=C1[C@@H]2C(Cc3ccc(O)cc3)NC3(C(=O)Nc4ccc(F)cc43)[C@@H]2C(=O)N1c1ccc(F)cc1 (stereo partly specified) | -37.6% [at 12.7 µM] | –
24 | Cc1cccc(C(=O)NCC(=O)OCC(=O)N(C)CC(=O)Nc2ccccc2Cl)c1 | 8.39% | –
25 | Cc1cccc(NC(=O)c2cccc(S(=O)(=O)N3CCCC3)c2)n1 | -27.4% [at 102 µM] | –
26 | Cc1ccc(C(=O)Oc2ccc(C(=S)N3CCOCC3)cc2)cc1 | 10.7% [at 2.33 µM] | –
